The text below walks through data of PubChem BioAssay (NCI).

Experiment [1] in a line: NCI Yeast Anticancer Drug Screen. Data for the rad50 strain (AID 155).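 Note: 0% = growth of vehicle-only cultures of the same strain.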 Conditions: S. cerevisiae rad50 strain growth inhibition, active compounds read high. Summed up: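 Compounds were tested on a yeast strain with an engineered DNA damage repair alteration; the reported value is growth inhibition normalised to vehicle treatment.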
Experiment [2] can be described thus: NCI Yeast Anticancer Drug Screen. Data for the mec2-1 strain (AID 157). The settings on record: S. cerevisiae mec2-1 strain, active compounds read high. Put shortly:
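Mutant yeast (mec2-1) grown with compound; growth inhibition relative to vehicle control reported.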

Experiment [3] can be described thus: NCI Yeast Anticancer Drug Screen. Data for the sgs1 mgt1 strain (AID 161).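 Note: 0% = growth of cultures given vehicle only.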 The settings on record: S. cerevisiae sgs1 mgt1 strain, active compounds read high. Summed up:
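Yeast cells carrying a defined DNA-repair defect were exposed to test compounds. Growth inhibition was measured relative to vehicle-treated controls.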

Experiment [4] is described as follows: NCI Yeast Anticancer Drug Screen. Data for the cln2 rad14 strain (AID 165).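 Note: 0% = growth equal to vehicle treated cultures.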 The settings on record: S. cerevisiae cln2 rad14 strain, active compounds read high. Put shortly:
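Readout is yeast growth inhibition versus vehicle-treated controls, using a strain with cln2 and rad14 alterations exposed to compound.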

Experiment [5] can be described thus: NCI Yeast Anticancer Drug Screen. Data for the bub3 strain (AID 167). The settings on record: S. cerevisiae bub3 mutant strain, active compounds read high. Summed up: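 Growth of a checkpoint-deficient yeast mutant is measured after compound exposure. Values represent inhibition relative to vehicle.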
A short description of experiment [6]: NCI Yeast Anticancer Drug Screen. Data for the mlh1 rad18 strain (AID 175). Conditions: S. cerevisiae mlh1 rad18 strain growth inhibition, active compounds read high. Summed up: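 Genetically defined yeast (DNA repair-deficient) exposed to compounds; growth inhibition determined relative to vehicle.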
[7] abbreviates: at 5.0 µM (retest, dose inferred, filed as 0.5).
[8] abbreviates: at 50.0 µM (retest, dose inferred, filed as 5.0).

The panel holds about 79,000 compounds, 15% with a hit somewhere; the sample as a whole holds those more often. Unmarked numbers belong to inactive results. The source made the active and inactive calls. Cut-off read from the data, not from the text of the source: active = growth inhibition above about 70%; inactive = the rest.

On to `C=CCc1ccc(OC(=O)CCl)c(OC)c1`, for which the growth inhibition in experiment [1] (setting [7]) is 1%; in experiment [1] (setting [8]), 23%; in experiment [1] (at 50.0 µM), 64.8%; in experiment [2] (setting [7]) it was 1%; in experiment [2] (setting [8]) it was 9%; in experiment [2] (at 50.0 µM), 27.8%. Also, the growth inhibition in experiment [3] (setting [7]) is -1%; in experiment [3] (setting [8]), 5%; in experiment [3] (at 50.0 µM), 12.6%; in experiment [4] (setting [7]) it was 2%; in experiment [4] (setting [8]), 8%; in experiment [4] (at 50.0 µM), 28.8%. The growth inhibition in experiment [5] (setting [7]) was -2%; in experiment [5] (setting [8]), 3%; in experiment [5] (at 50.0 µM), 18.6%; in experiment [6] (setting [7]) it was 0%; in experiment [6] (setting [8]), 26%; in experiment [6] (at 50.0 µM), 81.7% (active).
Regarding `COc1cccc(C2Nc3ccccc3C(=O)N2N2CCOCC2)c1` (stereo not given), the growth inhibition was 3% in experiment [1] (setting [7]); -2% in experiment [1] (setting [8]); 50.9% in experiment [1] (at 50.0 µM); 1% in experiment [2] (setting [7]); 6% in experiment [2] (setting [8]); -7.2% in experiment [2] (at 50.0 µM). In addition, the growth inhibition in experiment [3] (setting [7]) was 1%; in experiment [3] (setting [8]), 0%; in experiment [3] (at 50.0 µM), 32.4%; in experiment [4] (setting [7]), 0%; in experiment [4] (setting [8]) it was -6%; in experiment [4] (at 50.0 µM), -21.6%. For the same compound, the growth inhibition in experiment [5] (setting [7]) was -2%; in experiment [5] (setting [8]) it was -5%; in experiment [5] (at 50.0 µM) it was 7.4%; in experiment [6] (setting [7]), -2%; in experiment [6] (setting [8]) it was -3%; in experiment [6] (at 50.0 µM), -5.05%.
On to `Cc1cc(C)nc(/C=C/c2ccccc2)c1`, for which the growth inhibition in experiment [1] (setting [7]) is -1%; in experiment [1] (setting [8]), -10%; in experiment [1] (at 50.0 µM), 98.5% (active); in experiment [2] (setting [7]) it was 1%; in experiment [2] (setting [8]) it was 7%; in experiment [2] (at 50.0 µM), 96.6% (active). Further, the growth inhibition is -9% in experiment [3] (setting [7]); 22% in experiment [3] (setting [8]); 98.6% (active) in experiment [3] (at 50.0 µM); -1% in experiment [4] (setting [7]); 16% in experiment [4] (setting [8]); 94.1% (active) in experiment [4] (at 50.0 µM). The growth inhibition was 18% in experiment [5] (setting [7]); 29% in experiment [5] (setting [8]); 97.1% (active) in experiment [5] (at 50.0 µM); 10% in experiment [6] (setting [7]); 18% in experiment [6] (setting [8]); 97.8% (active) in experiment [6] (at 50.0 µM).
As for `COc1ccc2c(Cc3ccccc3)c3[n+](cc2c1OC)CCc1cc2c(cc1-3)OCO2`, the growth inhibition was 2% in experiment [1] (setting [7]); 98% (active) in experiment [1] (setting [8]); 98.8% (active) in experiment [1] (at 50.0 µM); 8% in experiment [2] (setting [7]); 97% (active) in experiment [2] (setting [8]); 99.2% (active) in experiment [2] (at 50.0 µM). In addition, the growth inhibition in experiment [3] (setting [7]) is 4%; in experiment [3] (setting [8]), 99% (active); in experiment [3] (at 50.0 µM) it was 99% (active); in experiment [4] (setting [7]), -1%; in experiment [4] (setting [8]), 98% (active); in experiment [4] (at 50.0 µM), 98.2% (active). Moreover, the growth inhibition in experiment [5] (setting [7]) was 12%; in experiment [5] (setting [8]), 98% (active); in experiment [5] (at 50.0 µM) it was 98.8% (active); in experiment [6] (setting [7]), -4%; in experiment [6] (setting [8]), 97% (active); in experiment [6] (at 50.0 µM), 98.9% (active).
As to `Cc1cc2c(Br)cc(Br)c(O)c2nc1C(=O)c1ccccc1`, the growth inhibition in experiment [1] (setting [7]) was 23%; in experiment [1] (setting [8]) it was 39%; in experiment [1] (at 50.0 µM), 31.8%; in experiment [2] (setting [7]), 16%; in experiment [2] (setting [8]), 38%; in experiment [2] (at 50.0 µM), 19.5%. Also, the growth inhibition in experiment [3] (setting [7]) was 37%; in experiment [3] (setting [8]), 90% (active); in experiment [3] (at 50.0 µM), 35.8%; in experiment [4] (setting [7]), 33%; in experiment [4] (setting [8]) it was 80% (active); in experiment [4] (at 50.0 µM) it was 43.9%. The growth inhibition in experiment [5] (setting [7]) is 20%; in experiment [5] (setting [8]), 87% (active); in experiment [5] (at 50.0 µM) it was 29.9%; in experiment [6] (setting [7]), 32%; in experiment [6] (setting [8]), 33%; in experiment [6] (at 50.0 µM) it was 21.8%.
